Hit rate of the full screen: of about 300,000 compounds, about 3,600 (1.2%) were called active. No stated cut-off is given here; in the data, active means activation above about 30% (passing the limit was not always enough); inconclusive means no clear call, values can overlap the other calls. This excerpt belongs to a sample that is enriched for actives.
test: activation of beta-catenin signaling reporter – cell-based, plate reader, single point, primary screen (AID 743398); conditions: Wnt/beta-catenin reporter cell assay, activator, at 9.35 µM, hits give high values;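 further: 0% = neutral control wells and 100% = positive control wells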

Structure (SMILES) | activation
CC(C)Nc1ncnc2c1ncn2[C@H]1CN(Cc2ccncc2)C[C@@H](CO)O1 | -2.99% (inactive)
O=C(NCCC1=CCCCC1)c1ccc(Cl)c([N+](=O)[O-])c1 | 12.3% (inactive)
Oc1ccc(-n2nnnc2SCc2c(F)cccc2Cl)cc1 | -2.71% (inactive)
Nc1ncnc2c1ncn2[C@@H]1O[C@H](C(=O)N[C@@H](CCc2ccccc2)C(=O)NCC(=O)N2CCOCC2)[C@@H](O)[C@H]1O | -8.65% (inactive)
O=C(CNC(=O)c1ccc(F)cc1)c1ccccc1 | 12.3% (inactive)
O=C(Cc1nc2ccccc2[nH]c1=O)c1ccc(Cl)cc1 | 52.5% (active)
CCCOc1ccc(F)cc1-c1cc(C(=O)Nc2ccc(F)c(Cl)c2)[nH]n1 | -0.991% (inactive)
O=[N+]([O-])c1cccc(C=NN=Cc2ccccc2O)c1 | 68% (active)
Cc1csc(NC(=O)c2ccc(C)s2)n1 | 43.1% (active)
Cn1cccc1C(=O)NNC(=O)COc1ccc(Br)cc1 | 3.43% (inactive)
COC(=O)c1sccc1NN1C(=O)c2ccccc2C1=O | 40.2% (active)
O=C(Nc1ccc(F)cc1)c1cc2c(s1)CCCC2 | 53% (active)
CCOC(=O)N1CCN(C(=O)C[C@H]2C[C@@]3(C(=O)OC)C(=C[C@H](C4CCCC4)O[C@@H]3C)N(Cc3ccccc3)C2=O)CC1 | -4.54% (inactive)
COC(=O)[C@@]12C[C@@H](CC(=O)N3CCC(c4ccccc4)CC3)C(=O)N(Cc3ccccc3)C1=CCC(C)(C)C2 | -3.58% (inactive)
O=C(c1ccncc1)N1CCN(c2ccc3ccccc3n2)CC1 | 3.16% (inactive)
CCCN1C(=O)c2[nH]nc(-c3ccccc3)c2C1c1ccccc1 (stereo not drawn) | 0.123% (inactive)
CN(C)c1ccc(C2Nc3ccccc3C(=O)N2NS(=O)(=O)c2ccccc2)cc1 (stereo not drawn) | -0.625% (inactive)
CCOC(=O)c1ccc(-c2ccc3ncnc(N(C)Cc4sccc4C)c3c2)o1 | 7.57% (inactive)
CS(=O)(=O)/C(C#N)=C/c1cccn1S(=O)(=O)c1ccc([N+](=O)[O-])cc1 | -1.05% (inactive)
Cn1c(=NC(=O)c2cnccn2)sc2ccccc21 | 40.5% (active)
CCOC(=O)[C@]12CCC=C1N(Cc1ccco1)C(=O)[C@H](CC(=O)NCc1cccc(C(F)(F)F)c1)C2 | -1.73% (inactive)
COc1ccccc1OCC(=O)O/N=C(\N)c1ccccn1 | 55.9% (active)
COc1ccc(CN2C(=O)C(C)S/C2=N/N=C/c2ccco2)cc1 (stereo not drawn) | 39.6% (active)
CCN(CC)CCN(C)C(c1ccnc2ccccc12)c1nnnn1-c1ccc2c(c1)OCCO2 (stereo not drawn) | -2.38% (inactive)

Structure (SMILES) | activation
O=S(=O)(Nc1ccc2nc(-c3ccco3)[nH]c2c1)c1ccccc1 | 37.5% (active)
O=C(NCc1cccnc1)c1cccc(-c2cc3ccccc3oc2=O)c1 | -9.13% (inactive)
COCc1cc(N2CCN(C(=O)OC(C)(C)C)C[C@@H]2C)ccc1N1CCN(Cc2ccccc2)[C@H](C)C1 | -6.08% (inactive)
O=C(Nc1ccccc1N1CCOCC1)c1csc2c1CCCC2 | 3.53% (inactive)
O=C(c1ccc(F)cc1)n1cc(C(=S)N2CCOCC2)c2ccccc21 | -0.566% (inactive)
COc1ccc(-c2nnc(-c3ccc4ccccc4c3)o2)cc1 | 3.21% (inactive)
CCOC(=O)c1cn[nH]c1NC(=S)Nc1ccccc1 | 48.2% (active)
C=CCc1cccc2cc(C(=O)Nc3ccc(NC(C)=O)cc3)c(=O)oc12 | 39.5% (active)
O=C(Nc1ccccc1)c1ccc2c(c1)OCCCO2 | 19.2% (inactive)
COc1ccc(NC(=O)C2(C)Cc3c(-c4cccc(NC(C)=O)c4)ccnc3O2)cc1OC (stereo not drawn) | -0.993% (inactive)
O=[N+]([O-])c1ccc(CN2CC(N3CCC(c4ccccc4)CC3)CS2(=O)=O)cc1 (stereo not drawn) | -1.72% (inactive)
O=C1NC[C@H](Cc2ccc(O)cc2)N(C[C@@H]2CCCN2C[C@H](Cc2ccccc2)N2C[C@H](Cc3ccccc3)N(CC3CCCCC3)C(=O)C2=O)C1=O | -2.18% (inactive)
COc1ccc(Cc2nc3ccc(C(=O)NCC4CCOCC4)cc3o2)cc1OC | 7.09% (inactive)
Cc1ccc2nc(-c3ccco3)c(Cc3cccc(Cl)c3)n2c1 | -1.15% (inactive)
c1c2c(cc3sc(N4CCCCC4)nc13)OCCO2 | 1.11% (inactive)
CC(=O)Nc1ccc(C(=O)/C=C/c2ccc[nH]2)cc1 | 42.8% (active)
CC(C)c1ccc(S(=O)(=O)N2CCN(C(=O)c3ccc(N4CCCC4)c([N+](=O)[O-])c3)CC2)cc1 | -1.38% (inactive)
COc1cccc(NC(=O)C2(C)CCN2C(=O)CCC2CCCC2)c1 (stereo not drawn) | -2.67% (inactive)
CC(=O)c1ccc2c(c1)OCCOCCOc1ccc(C(C)=O)cc1OCCOCCO2 | 1.05% (inactive)
CCC(CC)C(C(=O)NC1CCCC1)N1CCN(c2cc(C)nc3ccccc23)CC1 (stereo not drawn) | -1.19% (inactive)
NC(=O)CSc1nnc(NC(=O)c2ccc(Br)o2)s1 | 3.36% (inactive)
CCNC(=O)C1(C)CCCN(Cc2noc(-c3ccccc3OC)n2)C1 (stereo not drawn) | -3.24% (inactive)
Cc1cccc(-c2nc3ccc(C(=O)NCCN4CCN(C)CC4)cc3nc2-c2cccc(C)c2)c1 | 2.48% (inactive)
N#CC1=C(N)N(c2ccccc2)C2=C(C(=O)CCC2)C1c1ccccc1 (stereo not drawn) | -0.648% (inactive)

Structure (SMILES) | activation
Cc1ccc(-c2cnc(C(O)c3cc(Cl)cc(Cl)c3)[nH]2)cc1 (stereo not drawn) | -5.54% (inactive)
Cc1ccc(Cl)cc1NC(=O)c1ccccn1 | -3.27% (inactive)
CCOC(=O)C(=O)C1C(=O)Nc2ccccc21 (stereo not drawn) | 3.02% (inactive)
Cc1cc2c(cc1C)N1C(=O)c3cc4ccccc4cc3NC(=O)C1C(=O)N2 (stereo not drawn) | -1.58% (inactive)
Clc1cccc(Cl)c1Cn1nnc(-c2cccs2)n1 | 32.4% (active)
O=C(Nc1c(Cl)c(C2CC2)nn1-c1ccccc1)C(Cl)(Cl)Cl | -2.16% (inactive)
Cc1ccc(-n2cc3ccc([N+](=O)[O-])cc3n2)cc1 | 44.6% (active)
O=CNc1cc(-c2ccc(C(=O)N3CCOCC3)cc2)cn2c(-c3ccc(F)cc3)cnc12 | -3.58% (inactive)
COc1ccc(Nc2nnc(C)c3ccccc23)cc1 | 1.79% (inactive)
Cn1cccc1C(=O)OCC(=O)c1ccc(Br)s1 | 47.9% (active)
Cc1ccc2nc(CN(C)C(=O)[C@@H](Cc3ccccc3)NC(=O)[C@H]3O[C@@H](n4ccc(=O)[nH]c4=O)[C@H](O)[C@@H]3O)[nH]c2c1 | -3.23% (inactive)
O=C(Nc1ncccc1O)c1ccc(C(=O)c2ccccc2)cc1 | 21.2% (inactive)
O=C(c1cc(COc2cccc(C(F)(F)F)c2)on1)N1CCSCC1 | 1.55% (inactive)
COC(=O)C1=C(C)N(Cc2ccccc2C(F)(F)F)C(=NCc2ccc(C(F)(F)F)cc2)NC1c1ccc(F)cc1 (stereo not drawn) | -3.9% (inactive)
COc1ccc(OCCC(=O)c2ccc(OC)cc2)cc1 | -1.86% (inactive)
Cc1ccn(CCC(=O)N2c3ccccc3CC2C)n1 (stereo not drawn) | -0.727% (inactive)
CCc1ccccc1NC(=O)CSc1nnc([C@@H](NC(=O)OC(C)(C)C)C(C)CC)o1 (stereo partly drawn) | 31.4% (active)
O=C(O)Cn1cnc2c(NCc3ccccc3)ncnc21 | -0.517% (inactive)
Cc1cc(C)c[n+](-c2nc3ccccc3nc2[N-]S(=O)(=O)c2cccs2)c1 | -2.64% (inactive)
O=C(Nc1ccc2c(c1)OCCO2)C1CCCC1 | -15.2% (inactive)
COc1cccc(-c2cc3nc(NCCOc4ccccc4Cl)n(C)c(=O)c3s2)c1 | 0.348% (inactive)
Cc1ccc(S(=O)(=O)N2CCN(C(=O)CSc3cc(C)ccc3C)CC2)c(C)c1 | -0.764% (inactive)
CCc1c(C)nc2cc(C)[nH]n2c1=O | -2.02% (inactive)
COC(=O)c1sccc1NC(=S)Nc1ccc(C)cc1 | 12.9% (inactive)

Structure (SMILES) | activation
O=S1(=O)c2c(cccc2N2CCCC2)O[C@H](COCc2ccccc2)CN1C1CC1 | -2.59% (inactive)
Fc1cccc(Cc2c(-c3cccc(Cl)c3)nc3ccc(Br)cn23)c1 | 16.8% (inactive)
COc1ccc(C(=O)Nc2ccccc2C(=O)N/N=C/c2ccc(O)c(OC)c2)cc1 | -6.14% (inactive)
Cc1nc(NC(=O)C(C)(C)C)sc1[N+](=O)[O-] | -2.63% (inactive)
O=C(c1ccc(N2CCOCC2)c([N+](=O)[O-])c1)N1CCN(S(=O)(=O)c2cccs2)CC1 | 42% (active)
CC(C)CCNC(=O)c1[nH]c(C(F)(F)F)nc1-c1ccccc1 | -0.284% (inactive)
CCc1nc2c(OCc3ccc(Cl)cc3Cl)cccn2c1N(C)C(=O)C(C)C | -1.94% (inactive)
CCOC(=O)c1cc(-c2sc(NC(=O)c3ccccc3)nc2C)n(-c2ccc(Br)cc2)n1 | -1.56% (inactive)
COCc1[nH]nc2c1C(c1ccccc1)N(c1ccccc1)C2=O (stereo not drawn) | -1.18% (inactive)
CCOC(=O)N1CCC(Nc2c(NCCCN3CCN(c4ccc(OC)cc4)CC3)c(=O)c2=O)CC1 | 33.6% (active)
CCCn1c(N)c(C(=O)CSc2nnc(-c3cccnc3)n2-c2ccc(C)cc2C)c(=O)[nH]c1=O | -2.6% (inactive)
CCc1c(-c2ccc(F)cc2)ncn1Cc1cccc(-c2ccccc2)c1 | -4.88% (inactive)
C=CCOc1cccc(C2C(C(=O)c3ccc(C)o3)=C(O)C(=O)N2CCN2CCOCC2)c1 (stereo not drawn) | -3.18% (inactive)
Cc1ccc(F)c(S(=O)(=O)NC(=O)C2(C)CCN2C(=O)c2ccco2)c1 (stereo not drawn) | -0.487% (inactive)
CC1(C)CC(=O)C=C(c2ccc(COC(=O)c3cc(F)cc(F)c3)cc2)C1=O | 0.449% (inactive)
CCOc1cccc2cc(C(=O)OCC(=O)Nc3c(C)cccc3CC)c(=O)oc12 | 8.56% (inactive)
O=C(NCCc1c[nH]c2ccccc12)c1cc2ccccc2oc1=O | 40.4% (active)
O=S1(=O)c2ccc(Br)cc2-n2nncc2CN1Cc1cccc(Cl)c1 | -0.853% (inactive)
O=C(C(=O)N1CCC(CNC(=O)c2cccnc2Cl)CC1)c1cccs1 | 2.94% (inactive)
O=C(c1ccccc1)N1N=C(c2ccccc2O)CC1c1ccc(Br)cc1 (stereo not drawn) | -1.76% (inactive)
CCOc1ccccc1C(=O)N1CCC[C@@H]1C(=O)N1CCC[C@H]1C(=O)NCc1ccccc1 | 1.73% (inactive)

Reference: PubChem BioAssay AID743398 (Broad Institute, 2014)
